PubChem BioAssay (EPA / NIEHS)
“And” between values parts separate entries of the source, which are not always exact repeats. Identical values can stand only once. Where a structure was tested more than once in an assay, its records may differ in their call. The source made the active and inactive calls. How the source made its calls: active means hit-call score of the fitted dose curve at least 0.9, where 1 is the maximum; inactive means score below 0.9.

Experiments:
[1] = BSK_BF4T_SRB: Viability Assessment in the BioMAP Diversity Plus: BF4T Assay (AID 2284274); settings: primary human bronchial epithelial cells with fibroblasts
Method in brief: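 Co-culture of human bronchial epithelial cells and dermal fibroblasts (BioMAP BF4T) exposed 24 h. Total protein by sulforhodamine B staining (0.1% SRB after 10% TCA fixation, 560 nm) in parallel cultures; fitted vs DMSO.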

[2] = read-out: urokinase Plasminogen Activator (uPA), PLAU (gene 5328); test: BSK_BF4T_uPA: BioMAP Diversity Plus: BF4T Assay for urokinase Plasminogen Activator (uPA) Biomarker Activity (AID 2284275); settings: primary human bronchial epithelial cells with fibroblasts
Method in brief: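 Co-culture of human bronchial epithelial cells and dermal fibroblasts; uPA quantified by ELISA 24 hours after dosing, fitted relative to DMSO. Parallel SRB total-protein staining assessed overt cytotoxicity.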

[3] = read-out: Matrix Metallopeptidase 9 (MMP9), MMP9 (gene 4318); test: BSK_BF4T_MMP9: BioMAP Diversity Plus: BF4T Assay for Matrix Metallopeptidase 9 (MMP9) Biomarker Activity (AID 2284276); settings: primary human bronchial epithelial cells with fibroblasts
Method in brief: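 Co-culture of human bronchial epithelial cells and dermal fibroblasts dosed for 24 h; MMP-9 quantified by ELISA and fitted upward versus DMSO. Cytotoxicity monitored in parallel cultures by SRB total-protein staining at the biomarker time point.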

[4] = read-out: Interleukin-8 (IL8), CXCL8 (gene 3576); test: BSK_IMphg_IL8: BioMAP Diversity Plus: IMphg Assay for Interleukin-8 (IL8) Biomarker Activity (AID 2284277); settings: primary human endothelial cells with macrophages
Method in brief: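 Co-culture of human venular endothelial cells and macrophages exposed to chemicals for 24 h; IL-8 quantified by ELISA and compared against the DMSO baseline, with SRB total-protein staining in parallel cultures for cytotoxicity.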

[5] = read-out: Intercellular Adhesion Molecule 1 (ICAM1), ICAM1 (gene 3383); test: BSK_BE3C_ICAM1: BioMAP Diversity Plus: BE3C Assay for Intercellular Adhesion Molecule 1 (ICAM1) Biomarker Activity (AID 2284278); settings: primary human bronchial epithelial cells;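 further: cell-surface ICAM-1 protein level quantified by ELISA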
Method in brief: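 Human primary bronchial epithelial cultures; compound added; 24 h incubation; cell-surface ICAM-1 measured by ELISA; signal increase fitted relative to DMSO negative control.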

[6] = read-out: Interferon-inducible T-cell alpha chemoattractant (ITAC), CXCL11 (gene 6373); test: BSK_BE3C_ITAC: BioMAP Diversity Plus: BE3C Assay for Interferon-inducible T-cell alpha chemoattractant (ITAC) Biomarker Activity (AID 2284279); settings: primary human bronchial epithelial cells
Method in brief: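 ELISA read-out of I-TAC after 24 h chemical dosing of human lung primary bronchial epithelial cells; gain-of-signal fit vs DMSO baseline. Parallel SRB total-protein staining (0.1% SRB, 10% TCA fixation, 560 nm) assessed cytotoxicity.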

[7] = read-out: Epidermal growth factor receptor (EGFR), EGFR (gene 1956); test: BSK_BE3C_EGFR: BioMAP Diversity Plus: BE3C Assay for Epidermal growth factor receptor (EGFR) Biomarker Activity (AID 2284281); settings: primary human bronchial epithelial cells
Method in brief: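 Compound is added to human bronchial epithelial cells, cells incubate 24 h, then EGFR is detected by ELISA. Values reflect positive-direction fitting relative to DMSO.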

[8] = read-out: KRT18 (gene 3875); test: BSK_BE3C_Keratin818: BioMAP Diversity Plus: BE3C Assay for Keratin 818 Biomarker Activity (AID 2284282); settings: primary human bronchial epithelial cells
Method in brief: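 Chemicals are added to human lung bronchial epithelial primary cells (BE3C system) and incubated 24 h. Keratin 8/18 is then measured by ELISA, with parallel SRB total-protein staining gauging overt cytotoxicity.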

[9] = read-out: Matrix Metallopeptidase 9 (MMP9), MMP9 (gene 4318); test: BSK_BE3C_MMP9: BioMAP Diversity Plus: BE3C Assay for Matrix Metallopeptidase 9 (MMP9) Biomarker Activity (AID 2284283); settings: primary human bronchial epithelial cells
Method in brief: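 MMP9 is measured by ELISA after a 24 h compound exposure of primary human bronchial epithelial cultures. Parallel SRB staining gives overt cytotoxicity. Values fitted in the positive direction against DMSO.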

[10] = read-out: Plasminogen activator inhibitor-1 (PAI1), SERPINE1 (gene 5054); test: BSK_CASM3C_PAI1: BioMAP Diversity Plus: CASM3C Assay for Plasminogen activator inhibitor-1 (PAI1) Biomarker Activity (AID 2284284); settings: primary human coronary artery smooth muscle cells;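 further: PAI-1 protein level measured by ELISA 24 h after dosing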
[11] = read-out: Monocyte Chemoattractant Protein-1 (MCP1), CCL2 (gene 6347); test: BSK_hDFCGF_MCP1: BioMAP Diversity Plus: hDFCGF Assay for Monocyte Chemoattractant Protein-1 (MCP1) Biomarker Activity (AID 2284285); settings: primary human foreskin fibroblasts
Method in brief: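 Human foreskin fibroblasts (hDFCGF system) were exposed to compound and secreted MCP-1 was measured by ELISA after 24 hours. Activity was fitted relative to DMSO. Cytotoxicity was checked by SRB total-protein staining in parallel cultures.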

[12] = read-out: Vascular cell adhesion molecule 1 (VCAM1), VCAM1 (gene 7412); test: BSK_IMphg_VCAM1: BioMAP Diversity Plus: IMphg Assay for Vascular cell adhesion molecule 1 (VCAM1) Biomarker Activity (AID 2284286); settings: primary human endothelial cells with macrophages
Method in brief: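 Human venular endothelial cells co-cultured with macrophages; VCAM-1 quantified by ELISA 24 h after dosing, fitted in the positive direction against DMSO. Cytotoxicity was checked in parallel cultures by SRB total-protein staining (0.1% SRB after 10% TCA fixation, 560 nm).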

[13] = read-out: Intercellular Adhesion Molecule 1 (ICAM1), ICAM1 (gene 3383); test: BSK_hDFCGF_ICAM1: BioMAP Diversity Plus: hDFCGF Assay for Intercellular Adhesion Molecule 1 (ICAM1) Biomarker Activity (AID 2284287); settings: primary human foreskin fibroblasts
Method in brief: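 Primary human foreskin fibroblasts (hDFCGF system) dosed with chemical; ICAM-1 quantified by ELISA at 24 h relative to DMSO. Parallel SRB total-protein staining to assess overt cytotoxicity.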

[14] = read-out: CD40, CD40 (gene 958); test: BSK_IMphg_CD40: BioMAP Diversity Plus: IMphg Assay for CD40 Biomarker Activity (AID 2284288); settings: primary human endothelial cells with macrophages
Method in brief: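 Venular endothelial cells co-cultured with macrophages (human primary), CD40 measured by ELISA 24 h after dosing. Positive-direction fit vs DMSO baseline; cytotoxicity tracked by SRB total-protein staining in parallel cultures.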

[15] = read-out: TIMP metallopeptidase inhibitor 2 (TIMP2), TIMP2 (gene 7077); test: BSK_hDFCGF_TIMP2: BioMAP Diversity Plus: hDFCGF Assay for TIMP metallopeptidase inhibitor 2 (TIMP2) Biomarker Activity (AID 2284289); settings: primary human foreskin fibroblasts
Method in brief: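 Primary human foreskin fibroblasts in the hDFCGF system, dosed for 24 h; TIMP-2 level measured by ELISA, fitted in the positive direction against DMSO; cytotoxicity checked in parallel by sulforhodamine B total protein staining.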

[16] = read-out: Interleukin-1 alpha (IL1a), IL1A (gene 3552); test: BSK_IMphg_IL1a: BioMAP Diversity Plus: IMphg Assay for Interleukin-1 alpha (IL1a) Biomarker Activity (AID 2284290); settings: primary human endothelial cells with macrophages
Method in brief: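 Human venular endothelial cells co-cultured with macrophages, IMphg system. IL-1α is measured by ELISA 24 h after dosing and fitted in the positive direction against DMSO. Cytotoxicity is assessed by SRB staining of parallel cultures.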

[17] = read-out: E-selectin (Homo sapiens) (UniProt P16581); test: BSK_IMphg_ESelectin: BioMAP Diversity Plus: IMphg Assay for Eselectin Biomarker Activity (AID 2284291); settings: primary human endothelial cells with macrophages
Method in brief: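 Human venular endothelial cell–macrophage co-culture, E-selectin measured by ELISA 24 h after chemical dosing. Signal fitted in the positive direction against DMSO as negative control and baseline.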

[18] = BSK_IMphg_SRB: Viability Assessment in the BioMAP Diversity Plus: IMphg Assay (AID 2284292); settings: primary human endothelial cells with macrophages;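 further: measured one day after compound addition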
Method in brief: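 Human venular endothelial cells with macrophages, 24 h after chemical dosing; total protein by 0.1% SRB staining after 10% TCA fixation, read at 560 nm. Positive-direction fitting versus DMSO baseline.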

[19] = read-out: Macrophage colony-stimulating factor (MCSF), CSF1 (gene 1435); test: BSK_IMphg_MCSF: BioMAP Diversity Plus: IMphg Assay for Macrophage colony-stimulating factor (MCSF) Biomarker Activity (AID 2284293); settings: primary human endothelial cells with macrophages
Method in brief: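 Co-culture of human venular endothelial cells and macrophages, 24 hours of chemical exposure. M-CSF quantified by ELISA, with parallel SRB total-protein staining for cytotoxicity; activity fitted relative to DMSO.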

[20] = read-out: Interleukin-10 (IL10), IL10 (gene 3586); test: BSK_IMphg_IL10: BioMAP Diversity Plus: IMphg Assay for Interleukin-10 (IL10) Biomarker Activity (AID 2284294); settings: primary human endothelial cells with macrophages
Method in brief: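 Human venular endothelial cells cocultured with macrophages, dosed 24 h; IL-10 measured by ELISA, activity relative to DMSO. Cytotoxicity assessed in parallel cultures by sulforhodamine B total-protein staining.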

Measured: AC50

E-selectin (Homo sapiens), sequence (P16581 whole entry, looked up): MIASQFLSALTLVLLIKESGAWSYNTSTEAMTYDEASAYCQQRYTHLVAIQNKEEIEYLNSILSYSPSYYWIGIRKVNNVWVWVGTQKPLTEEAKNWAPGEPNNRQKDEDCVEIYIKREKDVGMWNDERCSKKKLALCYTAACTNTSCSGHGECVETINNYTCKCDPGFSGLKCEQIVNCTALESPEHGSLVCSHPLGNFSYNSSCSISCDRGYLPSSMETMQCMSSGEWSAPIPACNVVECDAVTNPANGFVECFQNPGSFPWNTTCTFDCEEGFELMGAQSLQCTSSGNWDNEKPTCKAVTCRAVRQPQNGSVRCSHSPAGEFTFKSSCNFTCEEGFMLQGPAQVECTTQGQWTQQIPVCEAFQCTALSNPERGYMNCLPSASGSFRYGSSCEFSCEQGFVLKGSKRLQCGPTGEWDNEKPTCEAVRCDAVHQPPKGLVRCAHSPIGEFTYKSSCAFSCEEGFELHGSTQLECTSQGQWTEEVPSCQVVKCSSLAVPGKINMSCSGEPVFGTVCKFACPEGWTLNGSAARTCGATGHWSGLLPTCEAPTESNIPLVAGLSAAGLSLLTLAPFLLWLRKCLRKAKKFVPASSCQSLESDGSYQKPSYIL

O=S(=O)(O)C(F)(F)C(F)(F)OC(F)(F)C(F)(F)F
active: [4] 41.7 µM | [20] 47.8 µM and 44.1 µM
inactive: [1] | [2] | [3] | [4] | [5] | [6] | [7] | [8] | [9] | [10] | [11] | [12] | [13] | [14] | [15] | [16] | [17] | [18] | [19]

c1ccc(OCCOc2ccccc2)cc1
inactive: [5] | [6] | [7] | [8] | [9] | [10] | [11] | [13] | [15]
active: [15] 3.6 µM

O=C(O)C(F)(F)C(F)(F)C(F)(F)C(F)(F)C(F)(F)C(F)(F)C(F)(F)C(F)F
active: [20] 47.1 µM and 57.5 µM
inactive: all other assays above

OCC(F)(OC(F)(F)C(F)(OC(F)(F)C(F)(F)C(F)(F)F)C(F)(F)F)C(F)(F)F (configuration not stated)
inactive: [1] | [2] | [3] | [4] | [5] | [6] | [7] | [8] | [9] | [10] | [12] | [14] | [16] | [18] | [19] | [20]
active: [6] 5.2 µM | [11] 4.79 µM and 2.83 µM | [13] 5.06 µM and 2.52 µM | [15] 2.07 µM and 198 nM | [17] 5.64 µM and 3.5 µM | [18] 6.17 µM | [20] 3.33 µM

O=C(O)C(F)(F)OC(F)(F)C(F)(F)OC(F)(F)C(F)(F)C(F)(F)C(F)(F)F
inactive: [1] | [2] | [3] | [4] | [5] | [8] | [9] | [10] | [11] | [12] | [13] | [14] | [15] | [16] | [17] | [18] | [19]
active: [6] 7.77 µM and 7.6 µM | [7] 35 µM and 17.7 µM | [14] 30 µM | [20] 46.5 µM and 49.5 µM

CCCCN(CCO)CCO
active: [15] 4.34 µM
inactive: [5] | [6] | [7] | [8] | [9] | [10] | [11] | [13] | [15]

CCCO[Si](OCCC)(OCCC)OCCC
inactive: [5] | [6] | [7] | [8] | [9] | [10] | [11] | [13] | [15]

CC(C)CCCC(C)(C)O
inactive: [5] | [6] | [7] | [8] | [9] | [10] | [11] | [13] | [15]

CC(C)(CO)CO
inactive: [5] | [6] | [7] | [8] | [9] | [10] | [11] | [13] | [15]

C=C(F)C(=O)OC(C(F)(F)F)C(F)(F)F
inactive: [1] | [2] | [3] | [4] | [5] | [6] | [7] | [8] | [9] | [10] | [11] | [12] | [13] | [14] | [15] | [16] | [17] | [18] | [19] | [20]
active: [14] 5.95 µM

CC(=O)c1ccc(C)cc1
inactive: [5] | [6] | [7] | [8] | [9] | [10] | [11] | [13] | [15]

C=C(C)C(=O)OCCC(F)(F)C(F)(F)C(F)(F)C(F)(F)C(F)(F)C(F)(F)C(F)(F)C(F)(F)F
active: [14] 2.53 µM
inactive: [1] | [2] | [3] | [4] | [5] | [6] | [7] | [8] | [9] | [10] | [11] | [12] | [13] | [14] | [15] | [16] | [17] | [18] | [19] | [20]

CCn1cc(C(=O)O)c(=O)c2ccc(C)nc21
inactive: [5] | [6] | [7] | [8] | [9] | [10] | [11] | [13] | [15]
